Laboratory results taken from PubChem BioAssay (EPA / NIEHS).
The source made the active and inactive calls. How the source made its calls: active means hit-call score of the fitted dose curve at least 0.9, where 1 is the maximum; inactive means score below 0.9.

How the values were obtained:
[1] = biological target: Bile acid receptor (Homo sapiens) (UniProt Q96RI1); test: ATG_IR1_CIS: Attagene CIS-FACTORIAL HepG2 Assay for human Nuclear Receptor Subfamily 1 Group H Member 4 (NR1H4), IR1 submotif (AID 2282946); settings: IR1 reporter transcription, actives raise or lower the signal
How it was run: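 Cells (human HepG2) carry transiently transfected cis-promoter reporter transcription units. Compounds are incubated 24 h, total RNA is reverse-transcribed and amplified, and labelled fragments are resolved by capillary electrophoresis. Curves use DMSO as baseline.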

[2] = ATG_GRE_CIS: Attagene CIS-FACTORIAL HepG2 Assay for human Glucocorticoid Response Elements (GRE) (AID 2282947); settings: HepG2 GRE cis-reporter, Attagene multiplex mRNA; actives raise or lower the signal
How it was run: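 Assay uses human hepatoma HepG2 cells transfected with cis-promoter reporter units, exposed 24 h. mRNA from reporters detected by RT-PCR plus capillary electrophoresis; DMSO serves as negative control and baseline.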

[3] = ATG_ISRE_CIS: Attagene CIS-FACTORIAL HepG2 Assay for human Interferon Regulatory Factor 1 (IRF1) binding to an Interferon-Stimulated Response Element (ISRE) (AID 2282948); settings: HepG2 ISRE cis-reporter (Attagene), mRNA transcription readout; actives raise or lower the signal
How it was run: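 Transfected HepG2 (multiple reporter transcription units, cis elements) dosed 24 h. RNA → oligo(dT) RT → PCR → 6-FAM primer extension → HpaI → CE. DMSO = negative control/baseline.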

[4] = ATG_M_32_CIS: Attagene CIS-FACTORIAL HepG2 Assay for M32 Transcription Factor (Internal Marker) (AID 2282949); settings: HepG2 Attagene cis-factorial M32 reporter, mRNA; actives raise or lower the signal;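 further: background control marker of the multiplexed CIS panel rather than a real target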
How it was run: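 Following 24 h chemical exposure of HepG2 cells transiently expressing cis-promoter reporter constructs, reporter transcript levels were determined by RT-PCR with fluorescent labelling and capillary electrophoresis, then fitted bidirectionally against DMSO.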

[5] = ATG_M_06_CIS: Attagene CIS-FACTORIAL HepG2 Assay for M06 Transcription Factor (Internal Marker) (AID 2282950); settings: HepG2 Attagene CIS-FACTORIAL M06 internal marker reporter; actives raise or lower the signal
How it was run: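 Internal background marker within multiplexed cis-reporter HepG2 system. Cells transiently transfected, dosed 24 h; reporter mRNA measured by RT-PCR, HpaI digestion and capillary electrophoresis. Bidirectional fit relative to DMSO.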

[6] = biological target: Hypoxia-inducible factor 1-alpha (Homo sapiens) (UniProt Q16665); test: ATG_HIF1a_CIS: Attagene CIS-FACTORIAL HepG2 Assay for human Hypoxia Inducible Factor 1 (HIF1A) (AID 2282951); settings: HepG2 Attagene cis-factorial HIF1a reporter transcription; actives raise or lower the signal
How it was run: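 Measures endogenous transcription-factor activity through cis-regulated reporter mRNA in HepG2. Cells dosed 24 h; transcripts quantified by RT-PCR with 6-FAM-labelled products separated by capillary electrophoresis; DMSO serves as negative control.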

[7] = biological target: Hepatocyte nuclear factor 6 (Homo sapiens) (UniProt Q9UBC0); test: ATG_HNF6_CIS: Attagene CIS-FACTORIAL HepG2 Assay for human Hepatocyte Nuclear Factor 6 (HNF6) (AID 2282952); settings: HepG2 Attagene cis-factorial HNF6 reporter transcription; actives raise or lower the signal
How it was run: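 HepG2, transient MRTU transfection (cis promoters); 24 h chemical exposure; total RNA → oligo(dT) RT → PCR → 6-FAM labelling → HpaI cut → CE; bidirectional fit vs DMSO.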

[8] = biological target: Heat shock factor protein 1 (Homo sapiens) (UniProt Q00613); test: ATG_HSE_CIS: Attagene CIS-FACTORIAL HepG2 Assay for human Heat Shock Transcription Factor 1 (HSE) (AID 2282953); settings: HepG2 HSE cis-reporter, Attagene RNA transcription; actives raise or lower the signal
How it was run: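 HepG2 cells transfected with cis-promoter reporter units sensing endogenous transcription factor activity; reporter mRNA quantified 24 h post-dose by RT-PCR and capillary electrophoresis of 6-FAM-labelled products. Bidirectional fitting against DMSO.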

[9] = ATG_MRE_CIS: Attagene CIS-FACTORIAL HepG2 Assay for human Metal Responsive Element (MRE) (AID 2282954); settings: HepG2 MRE cis-reporter transcription, Attagene multiplex; actives raise or lower the signal
How it was run: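 After a 24 h chemical exposure, transiently transfected HepG2 cells yield RNA whose reporter sequences are amplified, FAM-labelled and sized by capillary electrophoresis. Curves are fitted bidirectionally relative to DMSO.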

[10] = ATG_PBREM_CIS: Attagene CIS-FACTORIAL HepG2 Assay for human Phenobarbital-responsive Enhancer Module (PBREM) (AID 2282955); settings: HepG2 PBREM cis-reporter, Attagene multiplexed transcription; actives raise or lower the signal
How it was run: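 Fluorescence of labelled reporter cDNA fragments, resolved by capillary electrophoresis, gives mRNA induction in transfected HepG2 cells treated for 24 h; DMSO serves as negative control and baseline.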

[11] = biological target: Paired box protein Pax-6 (Homo sapiens) (UniProt P26367); test: ATG_Pax6_CIS: Attagene CIS-FACTORIAL HepG2 Assay for human Paired Box 6 (PAX6) (AID 2282956); settings: HepG2 CIS-FACTORIAL PAX6 reporter transcription, RNA readout; actives raise or lower the signal
How it was run: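 Transient MRTU transfection of HepG2 → compound exposure 24 h → TriZol RNA, oligo(dT) RT → PCR, 6-FAM primer extension, HpaI cut → capillary electrophoresis; activity fitted both directions against DMSO.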

[12] = ATG_PXRE_CIS: Attagene CIS-FACTORIAL HepG2 Assay for human Pregnane X Receptor Element (PXRE) (AID 2282957); settings: HepG2 Attagene CIS-FACTORIAL PXRE reporter, mRNA; actives raise or lower the signal
How it was run: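 Transfect HepG2 with MRTUs (cis promoter elements); dose chemical, incubate 24 h; isolate RNA, RT with oligo(dT), PCR, 6-FAM label, HpaI cut, CE. Gain/loss fit vs DMSO.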

[13] = ATG_PPRE_CIS: Attagene CIS-FACTORIAL HepG2 Assay for human Peroxisome Proliferator-activated Response Element (PPRE) (AID 2282958); settings: HepG2 PPRE cis-element reporter, Attagene transcription factor profiling; actives raise or lower the signal
How it was run: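 Cells are first transfected transiently with the multiplexed reporter library, then dosed for 24 h. Total RNA is reverse-transcribed, amplified, fluorescently end-labeled and HpaI-cut before capillary electrophoresis; activity is fitted bidirectionally against DMSO controls.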

[14] = ATG_Sox_CIS: Attagene CIS-FACTORIAL HepG2 Assay for human SRY-box transcription factor (SOX) (AID 2282960); settings: HepG2 Attagene cis-factorial SOX reporter, mRNA; actives raise or lower the signal
How it was run: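 Transient MRTU transfection of HepG2; 24 h compound incubation; TriZol RNA, oligo(dT) RT, PCR, 6-FAM primer extension, HpaI cut, CE. Bidirectional fit, DMSO = baseline.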

[15] = biological target: Transcription factor Sp1 (Homo sapiens) (UniProt P08047); test: ATG_Sp1_CIS: Attagene CIS-FACTORIAL HepG2 Assay for human Specificity Protein 1 (Sp1) (AID 2282961); settings: HepG2 Sp1 cis-reporter transcription, actives raise or lower the signal
How it was run: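 Endogenous Sp1 activity was gauged in human liver HepG2 cells bearing transfected reporter units under a cis-regulating promoter. After 24 h dosing, reporter mRNA was quantified by RT-PCR with capillary electrophoresis, and activity fitted bidirectionally versus DMSO.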

[16] = ATG_SREBP_CIS: Attagene CIS-FACTORIAL HepG2 Assay for human Sterol Regulatory Element Binding (SREBP) (AID 2282962); settings: HepG2 Attagene cis-factorial SREBP reporter, mRNA; actives raise or lower the signal
How it was run: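 Transfected HepG2 (cis-regulated reporter library, endogenous TFs) → compound 24 h → total RNA → oligo(dT) RT → reporter-specific PCR → FAM primer extension, HpaI cut → CE fluorescence. Fit bidirectional vs DMSO.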

[17] = ATG_TA_CIS: Attagene CIS-FACTORIAL HepG2 Assay for human TA Basal Promoter (AID 2282964); settings: HepG2 Attagene CIS-factorial TA basal promoter reporter; actives raise or lower the signal
How it was run: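 HepG2 cells transiently transfected with multiple reporter units under cis promoter elements, reporting endogenous transcription factor activity; this endpoint tracks the TA basal promoter as background control. Reporter mRNA after 24 h dosing measured by RT-PCR/capillary electrophoresis; bidirectional fits versus DMSO.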

[18] = ATG_TCF_b_cat_CIS: Attagene CIS-FACTORIAL HepG2 Assay for human T-Cell-Factor with beta-catenin (TCF/b-cat) (AID 2282965); settings: HepG2 TCF/beta-catenin cis-reporter transcription, actives raise or lower the signal
How it was run: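 Endogenous transcription factor activity is captured through cis-promoter reporter constructs transiently introduced into human HepG2 liver cells. Induced reporter mRNA is measured after 24 h and fitted bidirectionally relative to DMSO.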

[19] = ATG_RORE_CIS: Attagene CIS-FACTORIAL HepG2 Assay for human RAR-related Orphan Receptor Element (RORE) (AID 2282959); settings: HepG2 Attagene cis-factorial RORE reporter, mRNA; actives raise or lower the signal
How it was run: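 Cells were HepG2 carrying transfected cis-regulated reporter constructs, dosed for 24 hours. Total RNA was reverse-transcribed and reporter cDNA amplified, fluorescently labeled and sized by capillary electrophoresis. Activity was fitted bidirectionally relative to DMSO.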

[20] = biological target: Signal transducer and activator of transcription 3 (Homo sapiens) (UniProt P40763); test: ATG_STAT3_CIS: Attagene CIS-FACTORIAL HepG2 Assay for human Signal Transducer and Activator of Transcription 3 (STAT3) (AID 2282963); settings: HepG2, Attagene cis-factorial STAT3 reporter transcription; actives raise or lower the signal
How it was run: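 After a 24 h compound incubation, total RNA from MRTU-transfected HepG2 cells was converted to cDNA and reporter sequences PCR-amplified, labelled and profiled by capillary electrophoresis. Gain and loss of signal were referenced to DMSO.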

Measured: AC50

Transcription factor Sp1 (Homo sapiens), sequence (P08047 whole entry, looked up): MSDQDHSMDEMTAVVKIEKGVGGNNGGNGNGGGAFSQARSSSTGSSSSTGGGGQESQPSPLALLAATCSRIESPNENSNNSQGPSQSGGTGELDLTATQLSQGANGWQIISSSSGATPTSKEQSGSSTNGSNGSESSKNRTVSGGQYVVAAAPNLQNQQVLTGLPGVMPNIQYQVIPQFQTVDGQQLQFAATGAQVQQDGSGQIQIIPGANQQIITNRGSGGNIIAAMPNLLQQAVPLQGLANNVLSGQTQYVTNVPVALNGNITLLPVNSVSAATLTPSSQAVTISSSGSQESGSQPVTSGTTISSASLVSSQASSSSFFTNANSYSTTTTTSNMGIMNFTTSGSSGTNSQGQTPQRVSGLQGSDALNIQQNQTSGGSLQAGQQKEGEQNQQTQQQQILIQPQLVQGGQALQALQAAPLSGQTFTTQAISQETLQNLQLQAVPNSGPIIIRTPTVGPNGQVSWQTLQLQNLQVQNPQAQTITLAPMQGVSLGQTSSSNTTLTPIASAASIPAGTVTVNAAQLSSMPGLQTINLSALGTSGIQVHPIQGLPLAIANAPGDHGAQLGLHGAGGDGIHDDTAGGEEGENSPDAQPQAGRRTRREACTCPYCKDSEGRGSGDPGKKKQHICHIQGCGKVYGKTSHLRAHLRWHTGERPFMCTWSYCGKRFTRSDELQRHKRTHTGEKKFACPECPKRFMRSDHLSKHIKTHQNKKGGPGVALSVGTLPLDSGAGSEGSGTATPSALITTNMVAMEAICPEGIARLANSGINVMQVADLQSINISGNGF
Signal transducer and activator of transcription 3 (Homo sapiens), sequence (P40763 whole entry, looked up): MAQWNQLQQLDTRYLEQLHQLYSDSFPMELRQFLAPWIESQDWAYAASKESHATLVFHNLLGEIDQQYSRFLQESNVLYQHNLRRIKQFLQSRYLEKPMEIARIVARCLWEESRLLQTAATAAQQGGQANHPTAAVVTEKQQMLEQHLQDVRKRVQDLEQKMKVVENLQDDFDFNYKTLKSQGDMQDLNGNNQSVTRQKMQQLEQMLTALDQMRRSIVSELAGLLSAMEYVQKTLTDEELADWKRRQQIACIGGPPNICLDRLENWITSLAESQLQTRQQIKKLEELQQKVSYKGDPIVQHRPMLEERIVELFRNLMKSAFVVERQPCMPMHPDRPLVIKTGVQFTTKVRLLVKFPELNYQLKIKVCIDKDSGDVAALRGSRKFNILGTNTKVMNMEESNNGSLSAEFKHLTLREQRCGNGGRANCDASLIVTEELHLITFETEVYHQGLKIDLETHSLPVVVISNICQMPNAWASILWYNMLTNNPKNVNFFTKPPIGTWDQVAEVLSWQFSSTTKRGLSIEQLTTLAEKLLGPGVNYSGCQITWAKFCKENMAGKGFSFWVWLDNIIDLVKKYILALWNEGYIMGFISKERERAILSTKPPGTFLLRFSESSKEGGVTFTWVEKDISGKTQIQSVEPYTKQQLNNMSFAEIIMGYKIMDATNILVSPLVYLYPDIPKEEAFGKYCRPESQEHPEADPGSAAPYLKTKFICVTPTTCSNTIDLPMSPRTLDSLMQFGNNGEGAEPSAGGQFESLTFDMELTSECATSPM
Bile acid receptor (Homo sapiens), sequence (Q96RI1 whole entry, looked up, the tested form may be a part): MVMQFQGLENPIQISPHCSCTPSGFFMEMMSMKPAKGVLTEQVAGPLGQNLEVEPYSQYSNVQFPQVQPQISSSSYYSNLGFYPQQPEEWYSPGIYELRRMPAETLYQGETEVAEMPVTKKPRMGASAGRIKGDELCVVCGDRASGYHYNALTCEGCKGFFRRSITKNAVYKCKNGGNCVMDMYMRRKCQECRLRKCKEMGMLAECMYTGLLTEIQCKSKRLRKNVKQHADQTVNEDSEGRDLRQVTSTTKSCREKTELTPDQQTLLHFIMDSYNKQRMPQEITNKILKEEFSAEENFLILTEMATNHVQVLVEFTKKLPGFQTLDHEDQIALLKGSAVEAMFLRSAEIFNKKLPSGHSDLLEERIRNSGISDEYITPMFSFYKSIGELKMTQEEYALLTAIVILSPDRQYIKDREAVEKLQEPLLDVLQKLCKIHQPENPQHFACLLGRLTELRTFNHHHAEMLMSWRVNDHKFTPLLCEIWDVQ
Paired box protein Pax-6 (Homo sapiens), sequence (P26367 whole entry, looked up): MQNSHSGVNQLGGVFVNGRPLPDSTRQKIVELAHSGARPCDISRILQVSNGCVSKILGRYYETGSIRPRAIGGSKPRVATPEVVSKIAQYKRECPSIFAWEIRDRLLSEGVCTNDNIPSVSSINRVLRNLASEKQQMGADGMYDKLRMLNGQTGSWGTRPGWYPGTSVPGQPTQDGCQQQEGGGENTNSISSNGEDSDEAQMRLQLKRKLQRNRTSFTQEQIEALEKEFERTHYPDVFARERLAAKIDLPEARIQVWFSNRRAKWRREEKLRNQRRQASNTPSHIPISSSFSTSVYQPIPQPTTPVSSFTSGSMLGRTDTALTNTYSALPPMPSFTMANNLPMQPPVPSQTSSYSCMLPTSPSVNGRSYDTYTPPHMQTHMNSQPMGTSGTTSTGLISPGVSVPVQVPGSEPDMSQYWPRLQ
Hepatocyte nuclear factor 6 (Homo sapiens), sequence (Q9UBC0 whole entry, looked up): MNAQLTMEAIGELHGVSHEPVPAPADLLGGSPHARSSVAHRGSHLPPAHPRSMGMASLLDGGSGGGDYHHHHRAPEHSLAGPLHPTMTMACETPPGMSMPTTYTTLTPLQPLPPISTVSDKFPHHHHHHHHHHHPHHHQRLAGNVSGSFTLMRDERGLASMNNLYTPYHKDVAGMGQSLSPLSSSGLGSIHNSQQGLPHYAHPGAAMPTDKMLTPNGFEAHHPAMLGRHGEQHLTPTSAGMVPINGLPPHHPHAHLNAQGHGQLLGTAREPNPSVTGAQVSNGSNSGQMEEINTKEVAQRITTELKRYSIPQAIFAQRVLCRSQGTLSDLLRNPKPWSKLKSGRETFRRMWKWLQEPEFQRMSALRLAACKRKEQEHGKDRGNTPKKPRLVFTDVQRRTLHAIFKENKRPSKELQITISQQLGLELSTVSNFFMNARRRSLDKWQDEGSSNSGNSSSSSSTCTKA
Hypoxia-inducible factor 1-alpha (Homo sapiens), sequence (Q16665 whole entry, looked up): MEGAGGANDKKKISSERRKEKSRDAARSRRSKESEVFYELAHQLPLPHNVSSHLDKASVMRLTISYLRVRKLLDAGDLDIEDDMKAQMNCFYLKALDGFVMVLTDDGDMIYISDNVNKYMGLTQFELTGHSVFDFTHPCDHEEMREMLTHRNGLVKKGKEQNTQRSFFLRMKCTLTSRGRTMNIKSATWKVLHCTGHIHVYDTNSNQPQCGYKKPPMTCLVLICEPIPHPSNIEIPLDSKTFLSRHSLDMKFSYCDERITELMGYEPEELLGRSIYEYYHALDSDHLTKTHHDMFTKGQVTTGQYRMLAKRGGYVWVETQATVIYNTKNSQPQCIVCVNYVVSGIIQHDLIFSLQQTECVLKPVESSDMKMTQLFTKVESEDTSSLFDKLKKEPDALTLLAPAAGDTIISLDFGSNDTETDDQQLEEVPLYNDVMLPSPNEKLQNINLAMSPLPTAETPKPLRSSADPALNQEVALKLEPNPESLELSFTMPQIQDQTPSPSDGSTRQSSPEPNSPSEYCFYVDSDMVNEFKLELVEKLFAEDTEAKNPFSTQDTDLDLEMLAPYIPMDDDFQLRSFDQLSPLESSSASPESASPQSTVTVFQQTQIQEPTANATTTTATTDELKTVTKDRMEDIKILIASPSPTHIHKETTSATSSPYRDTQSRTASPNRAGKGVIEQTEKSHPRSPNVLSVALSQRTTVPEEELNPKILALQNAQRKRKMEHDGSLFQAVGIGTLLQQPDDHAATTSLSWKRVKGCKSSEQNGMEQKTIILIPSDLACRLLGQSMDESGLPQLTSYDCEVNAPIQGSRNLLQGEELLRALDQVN
Heat shock factor protein 1 (Homo sapiens), sequence (Q00613 whole entry, looked up): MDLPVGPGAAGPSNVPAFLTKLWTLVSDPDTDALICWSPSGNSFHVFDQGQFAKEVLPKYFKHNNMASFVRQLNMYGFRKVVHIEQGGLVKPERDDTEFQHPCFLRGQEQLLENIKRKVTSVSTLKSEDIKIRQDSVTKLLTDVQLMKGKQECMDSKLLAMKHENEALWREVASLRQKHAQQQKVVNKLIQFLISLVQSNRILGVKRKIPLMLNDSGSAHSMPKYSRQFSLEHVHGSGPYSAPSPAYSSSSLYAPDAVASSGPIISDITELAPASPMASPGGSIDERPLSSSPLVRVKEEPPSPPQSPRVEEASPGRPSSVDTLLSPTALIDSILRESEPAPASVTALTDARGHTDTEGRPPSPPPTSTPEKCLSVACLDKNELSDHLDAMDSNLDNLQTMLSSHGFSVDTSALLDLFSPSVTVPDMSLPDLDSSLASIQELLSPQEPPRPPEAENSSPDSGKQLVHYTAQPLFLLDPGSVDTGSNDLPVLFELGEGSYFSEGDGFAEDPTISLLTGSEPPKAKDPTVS

CCCCCCCCCOC(C)=O
active: [12] 49 µM
inactive: [1] | [2] | [3] | [4] | [5] | [6] | [7] | [8] | [9] | [10] | [11] | [13] | [14] | [15] | [16] | [17] | [18]

NC(=O)c1ccccc1Cl
inactive: [1] | [2] | [4] | [5] | [6] | [7] | [9] | [10] | [13] | [19] | [16] | [20] | [17]
active: [3] 100 µM | [11] 65 µM | [12] 40.7 µM | [14] 68.9 µM | [15] 41.1 µM | [18] 65.8 µM

Clc1nc(C(Cl)(Cl)Cl)c(Cl)c(Cl)c1Cl
inactive: [4] | [5] | [6] | [10] | [11] | [13] | [19] | [14] | [15] | [20] | [17]
active: [1] 22.6 µM | [3] 62.7 µM | [7] 49.9 µM | [8] 53.9 µM | [9] 54.4 µM | [12] 39.4 µM | [16] 52.5 µM | [18] 62.7 µM

CCC(O)CO (centres undefined)
active: [12] 0.0826 µM
inactive: [1] | [2] | [3] | [4] | [5] | [6] | [8] | [9] | [10] | [11] | [13] | [14] | [15] | [16] | [20] | [17] | [18]

C#C[C@]1(O)CC[C@H]2[C@@H]3CCC4=Cc5oncc5C[C@]4(C)[C@H]3CC[C@@]21C
inactive: [2] | [4] | [5] | [13] | [19] | [20]
active: [1] 23.5 µM | [3] 31.2 µM | [7] 60.9 µM | [8] 58.2 µM | [9] 27.3 µM | [10] 5.83 µM | [11] 20.1 µM | [15] 57.6 µM | [16] 14.8 µM | [17] 8.11 µM | [18] 22 µM

CC1(C)CCC(C)(C)c2cc(C(=O)Nc3ccc(C(=O)O)cc3)ccc21
active: [1] 4.75 µM | [3] 100 µM | [6] 55.1 µM | [8] 157 µM | [9] 74.5 µM | [11] 85 µM | [13] 43.7 µM | [19] 32.7 µM | [17] 27.7 µM | [18] 48.2 µM
inactive: [2] | [5] | [7] | [10] | [14] | [15] | [16] | [20]

CC(CCO)CCc1ccccc1 (centres undefined)
inactive: [1] | [2] | [3] | [4] | [5] | [6] | [8] | [9] | [11] | [13] | [14] | [15] | [16] | [20] | [17] | [18]
active: [12] 41.1 µM

C=CC(C)(C)O
inactive: [1] | [2] | [3] | [4] | [5] | [6] | [8] | [9] | [11] | [12] | [13] | [19] | [14] | [15] | [16] | [20] | [17] | [18]
